Results as given in publication PMC5540273 (PLoS ONE, 2017).
“And” between values parts separate entries of the source, which are not always exact repeats. Equal values may be shown once. Read-outs that look alike come from different tables or passages of the source.

Key:
DDR2 = details: concentration: 1 μM, replicates: in singlicate, n = 1
DLK = system: T1, DLK; details: concentration: 1 μM, replicates: in singlicate, n = 1
T1 construct: gene MAP3K12

DMPK2 = system: T2, DMPK2; details: concentration: 1 μM, replicates: in singlicate, n = 1
T2 construct: gene CDC42BPG

DMPK = details: concentration: 1 μM, replicates: in singlicate; n = 1
DRAK1 = system: T3, DRAK1; details: concentration: 1 μM, replicates: in singlicate; n = 1
T3 construct: gene STK17A

DRAK2 = system: T4, DRAK2; details: concentration: 1 μM, replicates: in singlicate, n = 1
T4 construct: gene STK17B

DYRK1A = details: concentration: 1 μM, replicates: in singlicate; n = 1
DYRK1B = details: concentration: 1 μM, replicates: in singlicate, n = 1
DYRK2 = details: concentration: 1 μM, replicates: in singlicate; n = 1
EGFR = details: concentration: 1 μM, replicates: in singlicate, n = 1
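Note: KINOMEscan kinase panel screen.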

SMILES | %Inh (DDR2) | %Inh (DLK) | %Inh (DMPK2) | %Inh (DMPK) | %Inh (DRAK1) | %Inh (DRAK2) | %Inh (DYRK1A) | %Inh (DYRK1B) | %Inh (DYRK2) | %Inh (EGFR) | %Inh (DDR2; 1 µM) | %Inh (DLK; 1 µM) | %Inh (DMPK2; 1 µM) | %Inh (DRAK2; 1 µM) | %Inh (DYRK1B; 1 µM) | %Inh (EGFR; 1 µM)
Clc1cccc(-c2nc(Nc3ccncc3)c3ccccc3n2)c1 [GW873004] | 32% | 0% | 84% | 4% | 0% | 10% | 12% | 57% | 7% | 10% |  |  |  |  |  | 
OCCOCCn1ccc2ncnc(Nc3ccc(Oc4cccc(Cl)c4)c(Cl)c3)c21 | 0% | 0% | 0% | 0% | 0% | 0% | 0% | 0% | 0% | 100% |  |  |  |  |  | 
COC(=O)c1cccc(NC(=O)NCCNc2ccnc(Nc3ccc(F)cc3)n2)c1 [GSK1379883] | 17% | 31% | 8% | 0% | 0% | 0% | 0% | 14% | 5% | 3% |  |  |  |  |  | 
Nc1nccc2scc(-c3ccc4c(c3)CCN4C(=O)Cc3cc(F)ccc3F)c12 [GSK2587663] | 1% | 21% | 13% | 0% | 3% | 5% | 0% | 12% | 5% | 21% |  |  |  |  |  | 
Fc1ccc(Nc2nccc(-c3c(-c4ccc(Cl)cc4)nn4ncccc34)n2)cc1F [GW829058] | 18% | 20% | 0% | 21% | 5% | 0% | 0% | 11% | 40% | 24% |  |  |  |  |  | 
O=C(Nc1ccccc1)Nc1ccc(Oc2ccc3nccn3n2)cc1 | 100% | 18% | 0% | 6% | 0% | 0% | 0% | 30% | 70% | 23% |  |  |  |  |  | 
CCc1nc(-c2cccc(N(C)S(=O)(=O)c3ccccc3)c2)c(-c2ccnc(Nc3ccc(N4CCN(C(C)=O)CC4)nc3)n2)s1 [GSK1645895] | 5% | 0% | 22% | 0% | 3% | 0% | 0% | 0% | 29% | 79% |  |  |  |  |  | 
CS(=O)(=O)CCNCc1ccc(-c2ccc3ncnc(Nc4ccc(OCc5ccccc5)c(Cl)c4)c3c2)o1.Cl [GW574783] | 39% | 25% | 2% | 16% | 16% | 0% | 0% | 0% | 0% | 100% |  |  |  |  |  | 
O=C(Nc1n[nH]c2nc(-c3ccco3)c(Br)cc12)c1ccc(CN2CCCC2)cc1.O=C(O)[C@H](O)[C@@H](O)C(=O)O [SB-742352] | 0% | 0% | 0% | 0% | 42% | 20% | 0% | 0% | 14% | 8% |  |  |  |  |  | 
Clc1ccc(-c2cc(-c3c[nH]nc3-c3ccccn3)ccn2)cc1 [GW681251] | 7% | 92.9% | 0% | 0% | 0% | 0% | 11% | 0% | 0% | 24% |  |  |  |  |  | 
COc1ccc(NC(=O)c2ccc(-c3cc(-c4nnc(C)o4)ccc3C)cc2)cc1 [GW595885] | 9% | 18% | 0% | 0% | 0% | 0% | 20% | 0% | 4% | 14% |  |  |  |  |  | 
COc1ccc(-c2nc3n(c2-c2ccncc2)CCC3)cc1 [SKF-104493] |  |  |  | 0% | 0% |  | 0% |  | 0% |  | 31% and 51% | 0% and 20% | 0% and 15% | 2% and 0% | 0% and 5% | 0% and 15%
O=C(CCO)NCCn1ccc2ncnc(Nc3ccc(Oc4cccc(C(F)(F)F)c4)c(Cl)c3)c21 | 0% | 0% | 0% | 0% | 0% | 0% | 0% | 12% | 0% | 100% |  |  |  |  |  | 
COc1ccc(Nc2nccc(N3CCC(NC(=O)c4cccc(NC(C)=O)c4)C3)n2)cc1 (stereo not drawn) [GSK1379732] | 41% | 33% | 0% | 13% | 24% | 0% | 8% | 87% | 7% | 16% |  |  |  |  |  | 
COc1cc2c(Nc3cccc(NC(=O)c4ccccc4)c3)ncnc2cc1OCCCN1CCOCC1 [GSK223810] | 16% | 13% | 0% | 0% | 11% | 0% | 0% | 15% | 33% | 87% |  |  |  |  |  | 
Cl.Cn1ccc(-c2cccc(Nc3ccnc4cc(-c5nccs5)ccc34)c2)n1 [GW525701] | 33% | 37% | 0% | 0% | 8% | 10% | 12% | 16% | 0% | 11% |  |  |  |  |  | 
FC(F)(F)c1ccc(-c2cc(-c3c[nH]nc3-c3ccccn3)ccn2)cc1 [GW599550] | 17% | 41% | 0% | 4% | 10% | 0% | 10% | 23% | 0% | 18% |  |  |  |  |  | 

SMILES | %Inh (DDR2) | %Inh (DLK) | %Inh (DMPK2) | %Inh (DMPK) | %Inh (DRAK1) | %Inh (DRAK2) | %Inh (DYRK1A) | %Inh (DYRK1B) | %Inh (DYRK2) | %Inh (EGFR) | %Inh (DDR2; 1 µM) | %Inh (DLK; 1 µM) | %Inh (DMPK2; 1 µM) | %Inh (DRAK2; 1 µM) | %Inh (DYRK1B; 1 µM) | %Inh (EGFR; 1 µM)
Fc1cccc(COc2ccc(Nc3ncnc4sc(-c5ccc[nH]5)cc34)cc2Cl)c1 [GW707818] | 21% | 40% | 0% | 0% | 3% | 0% | 0% | 38% | 8% | 100% |  |  |  |  |  | 
Fc1cccc(COc2ccc(Nc3ncnc4nn5ccccc5c34)cc2Cl)c1 [GW689066] | 37% | 52% | 0% | 0% | 87% | 0% | 8% | 0% | 0% |  |  |  |  |  |  | 
CC(=O)Nc1n[nH]c2ncc(-c3ccccc3)cc12 [SB-548492] | 11% | 0% | 0% | 0% | 20% | 0% | 32% | 0% | 24% | 3% |  |  |  |  |  | 
CCCc1ccc(S(=O)(=O)NC2CCN(c3ccnc(Nc4ccc(OC)cc4)n3)C2)cc1 (stereo not drawn) [GSK1379737] | 34% | 28% | 94.7% | 0% | 0% | 0% | 19% | 8% | 0% | 32% |  |  |  |  |  | 
COc1ccc(Nc2nccc(N3CCC(NC(=O)Nc4ccc5c(c4)OCO5)C3)n2)cc1 (stereo not drawn) [GSK1379745] | 21% | 35% | 20% | 0% | 0% | 0% | 8% | 5% | 7% | 25% |  |  |  |  |  | 
Cl.c1ccc(Cn2ccc3cc(Nc4ncnc5ccccc45)ccc32)cc1 [GW275568] | 16% | 6% | 5% | 0% | 0% | 0% | 4% | 0% | 9% | 100% |  |  |  |  |  | 
Cl.Fc1ccccc1COc1ccc(Nc2ncnc3ccc(-c4nnc(C(F)(F)F)o4)cc23)cc1Cl [GW424170] | 18% | 11% | 11% | 0% | 4% | 0% | 4% | 0% | 11% | 99.4% |  |  |  |  |  | 
Nc1nc(-c2ccc3c(N)n[nH]c3c2)cc(N2CCCCC2)n1 [GSK2228768] | 0% | 0% | 0% | 0% | 93.1% | 11% | 18% | 0% | 58% | 3% |  |  |  |  |  | 
COC(=O)c1c(-c2ccccc2)c2cc(Cl)ccc2c(=O)n1Cc1ccc(S(C)(=O)=O)cc1 | 5% | 0% | 0% | 0% | 0% | 3% | 17% | 10% | 44% | 6% |  |  |  |  |  | 
Nc1nc(-c2cccnc2)c(-c2ccnc3ccccc23)s1 [GW684083] | 43% | 60% | 0% | 0% | 32% | 0% | 20% | 0% | 9% | 0% |  |  |  |  |  | 
N#Cc1ccc(Oc2ccc(Nc3ncnc4cc[nH]c34)cc2Cl)cc1 | 0% | 0% | 4% | 0% | 32% | 1% | 1% | 15% | 0% | 96.7% |  |  |  |  |  | 
c1ccc(-c2ccc3c(-c4ccnc(Nc5ccc6c(c5)OCCO6)n4)cnn3n2)cc1 [GW818941] | 26% | 0% | 0% | 20% | 15% | 0% | 8% | 16% | 0% | 14% |  |  |  |  |  | 
C[C@H]1CC[C@@H](C(=O)Nc2ccccc2)CN1c1cc(-c2ccc3c(N)n[nH]c3c2)nc(N)n1 [GSK2283293] | 5% | 25% | 11% | 0% | 97.9% | 64% | 17% | 0% | 7% | 30% |  |  |  |  |  | 
Cc1ccc(O)cc1Nc1cc(C(F)(F)F)nc2ccc(-c3ccncc3)cc12 [GW630823] | 0% | 0% | 4% | 0% | 21% | 11% | 0% | 7% | 0% | 15% |  |  |  |  |  | 
CC(C)N1CCC(n2cnc(-c3ccc(F)cc3)c2-c2ccnc(N)n2)CC1 [SB-223132] | 38% | 0% | 11% | 0% | 7% | 7% | 0% | 5% | 0% | 10% |  |  |  |  |  | 
Cl.Cl.c1ccc(-c2cc3ccncc3cc2OC2CCNCC2)cc1 [GSK1122999] | 0% | 31% | 18% | 0% | 21% | 0% | 13% | 15% | 21% | 23% |  |  |  |  |  | 
FC(F)(F)c1ccc(-c2nn3ncccc3c2-c2ccnc(Nc3cccc(C(F)(F)F)c3)n2)cc1 [GW828205] | 25% | 7% | 0% | 7% | 0% | 18% | 0% | 41% | 31% | 11% |  |  |  |  |  | 
